Measurements published in PubChem BioAssay (NCATS).
Records with an inconclusive call do not appear. Active and inactive are the calls of the source. Calls follow the shape of the dose curve; as a rule, active = well fitted curve in the direction sought with a large enough effect; inconclusive = small, poorly fitted or top-dose-only effect, or another doubt; inactive = no such curve, though single readings can be large; an effect the other way counts as inactive or inconclusive.

What was measured:
[1] = biological target: Rap guanine nucleotide exchange factor 3 (Homo sapiens) (UniProt O95398); experiment: Confirmatory qHTS for antagonist of cAMP-regulated guanine nucleotide exchange factor 3 (EPAC1) (AID 1645880);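 also: plate controls were DMSO only for no effect and full effect of the ATA control for full effect; nearly all actives have a fitted effect of over 55% in size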
Rap guanine nucleotide exchange factor 3 (Homo sapiens), sequence (O95398 whole entry, looked up): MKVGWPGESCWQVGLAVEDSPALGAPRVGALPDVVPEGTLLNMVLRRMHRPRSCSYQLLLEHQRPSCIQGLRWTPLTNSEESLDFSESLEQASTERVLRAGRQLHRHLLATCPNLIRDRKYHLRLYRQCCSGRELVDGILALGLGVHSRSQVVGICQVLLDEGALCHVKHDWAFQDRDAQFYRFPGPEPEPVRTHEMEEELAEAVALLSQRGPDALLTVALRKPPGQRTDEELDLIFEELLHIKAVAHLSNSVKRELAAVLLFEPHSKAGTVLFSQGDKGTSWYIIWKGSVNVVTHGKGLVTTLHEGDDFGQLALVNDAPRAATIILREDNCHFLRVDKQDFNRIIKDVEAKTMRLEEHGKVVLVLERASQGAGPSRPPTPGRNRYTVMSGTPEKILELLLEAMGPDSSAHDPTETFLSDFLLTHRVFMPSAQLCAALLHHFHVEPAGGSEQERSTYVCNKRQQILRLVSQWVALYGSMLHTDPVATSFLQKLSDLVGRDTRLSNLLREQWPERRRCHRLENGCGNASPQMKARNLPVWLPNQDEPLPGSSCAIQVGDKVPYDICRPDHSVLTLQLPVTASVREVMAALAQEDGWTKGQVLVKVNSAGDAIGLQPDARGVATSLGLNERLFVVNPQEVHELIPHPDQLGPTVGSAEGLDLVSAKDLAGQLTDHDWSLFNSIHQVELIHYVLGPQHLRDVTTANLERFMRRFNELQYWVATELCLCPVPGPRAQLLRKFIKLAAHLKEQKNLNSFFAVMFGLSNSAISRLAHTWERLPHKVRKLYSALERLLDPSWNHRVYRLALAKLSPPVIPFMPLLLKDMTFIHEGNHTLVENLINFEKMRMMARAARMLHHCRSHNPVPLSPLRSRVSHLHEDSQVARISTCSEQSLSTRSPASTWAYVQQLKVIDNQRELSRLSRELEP
Outline: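 Nucleotide exchange uses 100 nM EPAC1, 250 nM RAP1B-BODIPY-GDP and 50 uM GDP, with compounds in a concentration-titration series. After 5 min at room temperature, fluorescence (480 nm ex/540 nm em) is read every 5 min for 30 min. Data are normalized to control ATA and DMSO.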

[2] = biological target: Rap guanine nucleotide exchange factor 3 (Homo sapiens) (UniProt O95398); experiment: Confirmatory qHTS for agonist of cAMP-regulated guanine nucleotide exchange factor 3 (EPAC1) (AID 1645881);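 also: EPAC1 catalysed release of BODIPY-GDP from Rap1B seen as fluorescence loss; 100% = effect of cAMP agonist control; nearly all actives have a fitted effect of over 75% in size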
[3] = biological target: Rap guanine nucleotide exchange factor 4 (Homo sapiens) (UniProt Q8WZA2); experiment: Confirmatory qHTS for agonist of cAMP-regulated guanine nucleotide exchange factor 4 (EPAC2) (AID 1645884);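 also: nucleotide exchange releases bodipy-GDP from Rap1 and this lowers its fluorescence; % is scaled to controls: 0 for no effect and ±100 for the full control effect; nearly all actives have a fitted effect of over 65% in size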
Rap guanine nucleotide exchange factor 4 (Homo sapiens), sequence (Q8WZA2 whole entry, looked up): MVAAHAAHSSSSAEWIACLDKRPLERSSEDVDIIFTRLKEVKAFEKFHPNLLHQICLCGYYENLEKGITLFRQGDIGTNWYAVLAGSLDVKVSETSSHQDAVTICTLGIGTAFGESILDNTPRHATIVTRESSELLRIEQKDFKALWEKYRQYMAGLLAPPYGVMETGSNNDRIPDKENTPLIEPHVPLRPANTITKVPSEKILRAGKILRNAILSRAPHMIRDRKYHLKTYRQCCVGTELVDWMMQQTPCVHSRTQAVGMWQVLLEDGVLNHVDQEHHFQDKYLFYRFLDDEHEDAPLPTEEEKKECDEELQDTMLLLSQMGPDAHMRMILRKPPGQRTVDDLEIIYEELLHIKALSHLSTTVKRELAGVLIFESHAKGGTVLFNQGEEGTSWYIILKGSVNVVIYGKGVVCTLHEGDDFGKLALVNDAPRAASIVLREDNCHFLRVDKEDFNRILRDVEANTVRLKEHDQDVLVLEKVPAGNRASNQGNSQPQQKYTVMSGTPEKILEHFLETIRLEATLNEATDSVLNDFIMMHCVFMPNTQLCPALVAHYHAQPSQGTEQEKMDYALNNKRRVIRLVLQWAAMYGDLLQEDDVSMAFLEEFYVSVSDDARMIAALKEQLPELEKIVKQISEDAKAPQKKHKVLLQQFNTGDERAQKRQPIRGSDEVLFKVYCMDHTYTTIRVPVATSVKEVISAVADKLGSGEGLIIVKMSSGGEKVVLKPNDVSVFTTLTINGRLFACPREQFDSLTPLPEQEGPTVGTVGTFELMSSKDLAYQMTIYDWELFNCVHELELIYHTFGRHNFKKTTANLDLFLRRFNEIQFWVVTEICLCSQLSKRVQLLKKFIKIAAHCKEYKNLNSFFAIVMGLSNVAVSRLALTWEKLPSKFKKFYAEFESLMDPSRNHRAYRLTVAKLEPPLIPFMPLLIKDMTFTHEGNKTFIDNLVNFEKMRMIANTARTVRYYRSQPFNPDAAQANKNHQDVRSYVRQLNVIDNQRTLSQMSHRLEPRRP

[4] = biological target: Rap guanine nucleotide exchange factor 4 (Homo sapiens) (UniProt Q8WZA2); experiment: Confirmatory qHTS for antagonist of cAMP-regulated guanine nucleotide exchange factor 4 (EPAC2) (AID 1645885); also: nearly all actives have a fitted effect of over 25% in size; also: potency is read from the fitted curve at half-maximal effect; as to activity change, negative = inhibition: % is scaled to controls: 0 for no effect and ±100 for the full control effect
[5] = biological target: Rap guanine nucleotide exchange factor 3 (Homo sapiens) (UniProt O95398); experiment: Counterscreen qHTS for antagonist of cAMP-regulated guanine nucleotide exchange factor 3 (EPAC1) (AID 1645888);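 also: fluorescence loss as bound BODIPY-GDP is released from Rap1B; % of control where 0% means no effect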
Outline: (§1)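 Rap1B–BODIPY-GDP (250 nM) with 50 uM GDP; compounds pin-transferred to 9.74 nM–152 uM final (activator) or from 7.32 nM upwards (inhibitor). Fluorescence Ex/Em 480/540 nm read at 5 and 30 min, then after adding cAMP or buffer, at room temperature.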

[6] = biological target: Rap guanine nucleotide exchange factor 3 (Homo sapiens) (UniProt O95398); experiment: Counterscreen qHTS for agonist of cAMP-regulated guanine nucleotide exchange factor 3 (EPAC1) (AID 1645889); also: % of control where 0% means no effect; nearly all actives have a fitted effect of over 40% in size
Outline: as §1

Cc1ccc(S(=O)(=O)N2CCCCC2)cc1C(=O)NCCC1=CCCCC1
inactive: Potency [1] | Potency [2] | Potency [3] | Potency [4] | Potency [5] | Potency [6]

CCCCN1C(=O)C(C(=O)OCc2ccccc2)CC2=C1CCCC2=O (stereo unspecified)
inactive: Potency [1] | Potency [2] | Potency [3] | Potency [4] | Potency [5] | Potency [6]

c1ccc(-n2nnnc2-n2ccnc2)cc1
inactive: Potency [1] | Potency [2] | Potency [3] | Potency [4] | Potency [5] | Potency [6]

Cc1[nH]c(C)c2c(=O)n(Cc3ccc(Cl)cc3)ncc12
inactive: Potency [1] | Potency [2] | Potency [3] | Potency [5] | Potency [6]
active: Potency [4] 15.1 µM

O=C(Cn1c(=O)oc2cc(S(=O)(=O)N3CCCCC3)ccc21)N1CCc2ccccc2C1
inactive: Potency [1] | Potency [2] | Potency [3] | Potency [4] | Potency [5] | Potency [6]

O=C(COC(=O)c1ccc2c(c1)OCO2)NC1CCS(=O)(=O)C1 (stereo unspecified)
inactive: Potency [1] | Potency [2] | Potency [3] | Potency [4] | Potency [5] | Potency [6]

Cc1ccc(NC(=O)CSc2ncn[nH]2)cc1C
inactive: Potency [1] | Potency [2] | Potency [3] | Potency [4] | Potency [5] | Potency [6]

CCN(CC)c1nc(C#N)cc(-c2ccc(OC)cc2)n1
inactive: Potency [1] | Potency [2] | Potency [3] | Potency [4] | Potency [5] | Potency [6]

Cc1nn(CC(=O)N(C)C2CCS(=O)(=O)C2)c(C)c1[N+](=O)[O-] (stereo unspecified)
inactive: Potency [1] | Potency [2] | activation [3] 2.8% [at 17.1 µM, percent relative to cAMP agonist control] | Potency [4] | activity change, negative = inhibition [5] -13.2% [at 30.8 µM] | activation [6] 30.9% [at 30.8 µM]

Cc1cn2c(=O)cc(COc3ccc(C(C)(C)C)cc3)nc2s1
inactive: Potency [1] | Potency [2] | Potency [3] | Potency [4] | Potency [5] | Potency [6]

CN(Cc1ccc(F)cc1)C(=O)c1cccc(OCc2ccccc2)c1
inactive: Potency [1] | Potency [2] | activation [3] 10.9% [at 17.1 µM, percent relative to cAMP agonist control] | Potency [4] | activity change, negative = inhibition [5] 1.29% [at 30.8 µM] | activation [6] -0.388% [at 30.8 µM]
